Measurements taken from PubChem BioAssay (NCI).
The panel holds about 83,000 compounds, 20% with a hit somewhere; the sample as a whole holds those more often.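 Results are percent growth after 48 hours of single-concentration exposure. 100 means growth as in untreated cells, lower positive values show inhibition; negative values down to -100 show cell death.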 Calls of active or inactive are those of the source.

What follows are molecules tested on NCI-H522 lung (assay: NCI-60 one-dose screen, 48 h (100 = growth as untreated, 0 = no growth, -100 = all killed)). Conditions: 10 µM unless noted.
Procedure: Growth inhibition of the NCI-H522 human Non-Small Cell Lung tumor cell line is measured as a screen for anti-cancer activity. Cells are grown in 96 well plates and exposed to the test compound for 48 hours. Compounds are tested at a single concentration, which is 10^-5 M for most compounds. The reported endpoint is percent growth (GI% or GIPRCNT), where numbers from 0 - 100% represent growth inhibition, and numbers from -100% - 0 represent cell death. For example, a value of 40 represents 60% growth inhibition. A value of 0 means no net growth occurred over the course of the experiment. A value of -40 indicates 40% of cells at the beginning of the experiment died by the end of the experiment. A value of -100 means all cells are dead at the end of the experiment.
NCI-60 Human Tumor Cell Lines Screen was performed using the standard one-dose NCI protocol, which is described in more detail at https://dtp.cancer.gov/discovery_development/nci-60/default.htm.
Compounds with GIPRCNT values below 10 were considered active. Activity score was based on GIPRCNT using the following formula: […]
Score is 0 for GIPRCNT values of 100 or above, 50 for GIPRCNT values of 0, and 100 for GIPRCNT values of -100.

Row | Compound | growth
1 | N/C(=C\C(=O)n1nc(-c2ccccc2)cc1N)c1ccccc1 | -22.3% (active)
2 | O=C1OCC2=C1C(c1ccccc1)c1cc3c(cc1N2CCO)OCO3 (stereo not given) | -23.7% (active)
3 | COc1cnc2c(c1)C(=O)c1c-2n(CCCN2CCNCC2)c(=O)c2cc(Cl)ccc12 | 17.4% (inactive)
4 | O=C(Cc1ccc([N+](=O)[O-])cc1)Oc1ccccc1 | 97.2% (inactive)
5 | O=C1NN(C(=O)c2ccccc2)C(c2ccc(Cl)c(Cl)c2)=C/C1=C\c1ccccc1[N+](=O)[O-] | -11.1% [6.75 µM] (active)
6 | Cc1cccc(N=NC(=S)NNc2cccc(C)c2)c1 | 95.4% (inactive)
7 | O=C1Nc2ccc(Br)cc2/C1=N/c1nc(-c2ccccc2)cs1 | 71.4% (inactive)
8 | COc1ccc(C(=O)N2N=C(c3ccc(F)cc3)CC2c2cn(-c3ccccc3)nc2-c2ccccc2)cc1 (stereo not given) | 52.4% (inactive)
9 | CC(=O)Oc1ccccc1C(=O)Nc1ncc([N+](=O)[O-])s1 | -15.9% (active)
10 | C=CCOc1ccc2c(C)cc(=O)oc2c1 | 93.3% (inactive)
11 | CCCCCCCCCCCCNC(=O)N[C@H](C(=O)N[C@H]1/C=C/OCCNC(=O)/C=C/[C@H](C(C)C)NC1=O)C(C)C | 47.6% (inactive)
12 | O=C(N/N=C/c1ccc([N+](=O)[O-])cc1)c1ccccc1Nc1ccnc(C(F)(F)F)c1 | 67.9% (inactive)
13 | CC(C)=CC[C@@H]1CC2(CC=C(C)C)C(=O)C(OC3(C(=O)c4ccccc4)C(=O)C4(CC=C(C)C)C[C@@H](CC=C(C)C)C(C)(C)C(CC=C(C)C)(C4=O)C3=O)(C(=O)c3ccccc3)C(=O)C(CC=C(C)C)(C2=O)C1(C)C (stereo not given in full) | -28.8% (active)
14 | CC(C)c1nc2ccccc2n1CC(=O)N/N=C/c1cccc(O)c1 | 86.6% (inactive)
15 | NS(=O)(=O)c1ccc(CCn2c(SCC(=O)N/N=C/c3ccccc3O)nc3ccccc3c2=O)cc1 | 8.06% (active)
16 | C=C1C(=O)O[C@H]2[C@H]1CC/C(COC(=O)NCc1cn(C)c3ccccc13)=C\CC[C@@]1(C)O[C@@H]21 | -80.2% (active)
17 | CCOC(=O)c1cc(C(=O)OCC)c(C)nc1C | 103% (inactive)
18 | CCN1C(=O)C(C)C=C(C)C=C1C (stereo not given) | 84.5% (inactive)
19 | O=S1(=O)NCCCN1CCNc1nccc(-c2c(-c3cccc(O)c3)nc3sccn23)n1 | 76% (inactive)
20 | CCSc1cnnc2ccccc12 | 97.8% (inactive)

Row | Compound | growth
21 | COc1ccc(-c2cc(-c3cn(-c4cccc(Cl)c4)nc3-c3ccc(OC)cc3)[nH]c(=S)n2)cc1 | 77.7% (inactive)
22 | NC(N)=N/N=C/c1ccc(Cl)cc1 | 79.9% (inactive)
23 | CCN(CC)c1ccc(/C=N/N=C(N)N)cc1 | 27.1% (inactive)
24 | CC(=O)Nc1c(Br)cc2c(c1Br)Cc1cc(Br)ccc1-2 | 76% (inactive)
25 | O=C(O/C(=C/c1ccccc1)C(F)(F)F)c1ccccc1 | 105% (inactive)
26 | CC(C)OC1OC(OC(C)C)C(OC(C)C)OC1OC(C)C (stereo not given) | 70.9% (inactive)
27 | CCNCCCn1c2c(c3ccc(Cl)cc3c1=O)C(=O)c1cc(OC)cnc1-2 | -10.2% (active)
28 | COc1ccc(-c2cnc(-c3ccncc3-c3cccc(OC)c3)o2)cc1 | -59.9% (active)
29 | CCCCn1cnc2c(SCc3ccc([N+](=O)[O-])cc3)nc(N)nc21 | 73.9% (inactive)
30 | CN(C)CC(=O)c1ccc2cc(Br)c3ccccc3c2c1 | 9.3% (active)
31 | COc1ccccc1CNCCCN1C(=O)c2ccc3c4c(ccc(c24)C1=O)C(=O)N(CCCNCCCN)C3=O | -75.6% (active)
32 | O=C(/C=C/c1ccccc1)c1c[nH]c2ccccc2c1=O | 0.426% (active)
33 | CCCCCCCCCCCC1=NC(C)(C)CN1CCO | 69.2% (inactive)
34 | COc1ccc(-c2conc2-n2nc(-c3ccccc3)nc2-c2ccccc2)cc1 | 89.7% (inactive)
35 | NNC(=O)CSc1nc2scc(-c3ccccc3)c2c(=O)n1-c1ccccc1 | 91.4% (inactive)
36 | Cc1ccc(OC2=C(C#N)C(=N)N3C(=NN2)Sc2c(C)ccc(C)c23)cc1 | 90.4% (inactive)
37 | c1cc(C2CCCCC2)ccc1-c1cnc2nonc2n1 | -2.99% (active)
38 | Clc1cc(Cl)cc(-c2cnc3nonc3n2)c1 | -69.3% (active)
39 | COc1ccccc1CNCCCN1C(=O)c2ccc3c4c(ccc(c24)C1=O)C(=O)N(CCCOCCCCOCCCN)C3=O | -77.4% (active)
40 | Nc1ccc(C2=NNC(=O)Cc3cc4c(cc32)OCCO4)cc1Cl | 11% (inactive)
